# Rows were chosen to be rich in hits. Some 7.5% of all compounds tested hit in one or more screens of this group.
# NPC1 prom act = NPC1 promoter activation | Huh7 NPC1 promoter luciferase reporter, 24 h | 320,000 compounds, 2.4% hits | Potency, µM (highest dose often 9.22 µM), for the others: at the top dose activation, usual class: activators; also: % of control where 0% means no effect; nearly all actives have a fitted effect of over 60% in size
#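 Quantitative HTS used a cell-based reporter: Huh7 cells stably bearing the NPC1 promoter upstream of luciferase were treated with compounds for 24 h, and promoter activation was read as luminescence.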
# ELG1 genotoxic = genotoxicity induction in ELG1-luciferase HEK293T cells; AID 504466; Potency, µM (titrated, usually from 46 µM), for the others: top-dose activity change, positive = activation, most hits filed as activators; HEK293T ELG1-luciferase reporter, luminescence, 16 h; 330,000 compounds, 1.3% hits; also: % of control where 0% means no effect; nearly all actives have a fitted effect of over 60% in size
#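 16 hr compound incubation (37 °C, 5% CO2) of HEK293T cells carrying luciferase-tagged ELG1; luciferase then measured by ONE-Glo luminescence after 30 min at RT.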
# FLuc modulator = counter-screen for miR-21 project: firefly luciferase inhibitors or activators | AID 588342 | purified FLuc, Km substrates, luminescence inhibition | P08659 | 360,000 compounds, 6.9% hits | Potency, µM (highest dose often 57.5 µM), for inactives: at the top dose activity change, negative = inhibition, usual class: inhibitors;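 also: plate controls were vehicle for no effect and reference inhibitor for full effect; nearly all actives have a fitted effect of over 55% in size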
# Target sequence (P08659 whole entry, looked up): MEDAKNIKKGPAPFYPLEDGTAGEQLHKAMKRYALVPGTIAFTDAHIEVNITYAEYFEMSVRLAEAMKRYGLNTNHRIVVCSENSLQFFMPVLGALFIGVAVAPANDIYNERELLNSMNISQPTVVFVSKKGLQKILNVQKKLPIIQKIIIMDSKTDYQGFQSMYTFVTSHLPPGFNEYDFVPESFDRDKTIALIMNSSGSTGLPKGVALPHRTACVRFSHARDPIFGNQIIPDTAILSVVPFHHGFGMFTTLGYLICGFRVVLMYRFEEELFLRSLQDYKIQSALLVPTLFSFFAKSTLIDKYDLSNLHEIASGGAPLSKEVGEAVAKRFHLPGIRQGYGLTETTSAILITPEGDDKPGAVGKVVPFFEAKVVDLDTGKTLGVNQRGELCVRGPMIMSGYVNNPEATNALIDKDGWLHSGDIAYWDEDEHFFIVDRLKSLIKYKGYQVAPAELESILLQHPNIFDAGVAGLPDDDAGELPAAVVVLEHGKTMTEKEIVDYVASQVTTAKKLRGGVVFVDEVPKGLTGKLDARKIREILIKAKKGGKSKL
#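 Biochemical qHTS of compounds, final roughly 60 µM downward over six points, against 10 nM purified firefly luciferase using Km concentrations of substrates (10 uM D-luciferin, 10 uM ATP) in Tris acetate pH 7.5 buffer; luminescence output.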
# SMN2 splice up = enhancers of SMN2 splice variant expression; HEK293 SMN2-luciferase splicing reporter, luminescence, 30-36 h; Potency, µM (highest dose often 46.1 µM), for the others: top-dose activity change, positive = activation, actives largely listed as activators; 210,000 compounds, 2.8% hits; AID 1458; also: % of control where 0% means no effect; nearly all actives have a fitted effect of over 55% in size
#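 HEK293 cells carry an SMN2 minigene-luciferase reporter in which exon 7 inclusion puts luciferase in frame. Cells were seeded at 2000 cells/well, attached for 10-12 hours, then exposed to compounds for 30-36 hours at 37C before ONE-Glo luminescence.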
# Rab9 prom act = activates the Rab9 promoter | Huh7 Rab9 promoter-luciferase reporter, luminescence, 24 h | 320,000 compounds, 2.8% hits | AID 485297 | Potency, µM (highest dose often 9.22 µM), inactives show at the highest dose activation, negative = inhibition, actives largely listed as activators; also: % of control where 0% means no effect; nearly all actives have a fitted effect of over 60% in size
#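 Measured in stably transfected Huh7 cells bearing a Rab9 promoter–luciferase construct: 24 h compound treatment at 37 °C, followed by luminescence detection.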
# * marks the source's active call; other numbers are inactive results; ? = inconclusive; . = not tested or not shown; ! = not active in a repeat; [ ] = another dose, or the depositor's remark. Calls follow the shape of the dose curve; as a rule, active = well fitted curve in the direction sought with a large enough effect; inconclusive = small, poorly fitted or top-dose-only effect, or another doubt; inactive = no such curve, though single readings can be large; an effect the other way counts as inactive or inconclusive. Potency is read from the fitted curve at half-maximal effect.
SMILES,NPC1 prom act,ELG1 genotoxic,FLuc modulator,SMN2 splice up,Rab9 prom act
CC1(C)CCC[C@]2(C)[C@H]3Cc4cc(O)ccc4O[C@]3(C)CC[C@@H]12,.,0.0%,.,.,.
COc1ccc(-c2nc3sc(CCNC(=O)Cc4ccc(F)cc4)c(C)n3n2)cc1,.,.,-20.6%,.,.
CCn1c(/C(C#N)=C/c2ccccc2Cl)nc2ccccc21,.,.,5.36µM*,.,.
NS(=O)(=O)c1ccc(N/C=C\C(=O)c2ccc3ccccc3c2)cc1,7.3%,3.7%,2.5%,0.6%,3.5%
O=C(O)/C=C(/C(=O)O)[C@]12CCN3CC4=CCO[C@@H]5CC(=O)N[C@@H]1C5[C@H]4C[C@H]32 (some centres undefined),.,.,.,-3.1%[9.22 µM],.
CCC(=O)OCN1C(=O)C=CC1=O,.,.,.,-8.7%[9.22 µM],.
O=C(c1cc(-c2ccc(Cl)c(Cl)c2)on1)N1CCCCCC1,2µM*,?,4.78µM*,.,2.82µM*
Cc1ccccc1-c1noc(-c2cccnc2NCc2ccco2)n1,.,.,5.2%,.,.
CN1CCN(Cn2cc(/C=C/C(=O)c3ccccc3)c3ccccc32)CC1,?,?,2.39µM*,26.9%,2.82µM*
O=C(CSc1ccc(Cl)cc1)Nc1cccc(-c2nnc(-c3ccco3)o2)c1,?,15.3%,0.0%,?,?
Cc1cccnc1NC(=O)CCc1nnc2ccc(N3CCC4(CC3)OCCO4)nn12,-0.4%,3.3%,-1.3%,.,0.5%
O=C(Nc1cccc(Cl)c1)N1CCc2ccccc2C1,2.82µM*,?,9.53µM*,.,3.16µM*
Cc1sc(NC(=O)c2ccco2)c(C(c2cccnc2)N2CCN(c3ccc(F)cc3)CC2)c1C (centres undefined),-14.3%,0.517µM*,0.1%,-68.0%,-9.5%
CC(Nc1ccc2c(c1)OCCO2)C(=O)N1CCc2ccccc21 (centres undefined),10.3%,12.3%,26.9µM*,15.9%,29.5%
CCOc1ccc(CNC(=O)c2cccc(NC(=O)C3=C(C)OCCS3)c2)cc1,4.4%,-4.8%,?,.,16.6%
O=C(Nc1nc(-c2ccccn2)cs1)c1cc2ccccc2o1,9.0%,-7.7%,5.36µM*,-77.1%,3.8%
O=C(CSc1cn(CC(=O)N2CCCCC2)c2ccccc12)Nc1ccccc1F,.,.,-12.6%,.,.
Nc1nc(-c2cccnc2)nc2sc3c(c12)CCCC3,2µM*,7.3µM*,1.07µM*,11.2µM*,3.16µM*
Cc1ccsc1C1NC(=O)c2c(sc3c2CCCC3)N1 (centres undefined),?,?,16.9µM*,15.8µM*,?
O=C(CCc1cn(Cc2ccccc2Cl)c2ccccc12)NC1CCCCC1,.,.,2.5%,.,.
COc1ccc(C(=O)COc2ccccc2C(N)=O)cc1,11.5%,-5.8%,-19.1%,-0.6%,18.7%
CCCC(=O)c1ccc(N2CCCCC2)c(F)c1,?,?,13.5µM*,-7.2%,?
CCCCCOc1ccc(NC(=O)Cc2csc(C)n2)cc1,.,.,-1.1%,0.2%,.
CCC(=O)c1ccc(OCC(=O)Nc2cccc(S(=O)(=O)N(C)c3ccccc3)c2)cc1,-6.9%,0.8%,15.1µM*,.,-4.1%
CCCCCCCCC(=O)N/N=C/c1ccccn1,1.4%,-1.3%,3.1%,-2.4%,-1.7%
CCOC(=O)Nc1nc2ccccc2s1,3.16µM*,3.66µM*,6.75µM*,?,3.55µM*
NNC(=O)COc1ccc2oc3c(c2c1)CCCC3,2.6%,2.1%,?,.,0.6%
CSc1cccc(NC(=O)COc2ccccc2C)c1,-0.5%,5.1%,15.1µM*,16.4%,2.7%
COc1ccc2c(/C=N/Nc3ccc(C(=O)O)cc3)c[nH]c2c1,0.794µM*,?,1.35µM*,.,1.41µM*
CN(c1ccccc1)c1nc2ccsc2c(=O)s1,?,13µM*,12µM*,?,3.16µM*
